Screens: PubChem, The Scripps Research Institute Molecular Screening Center
SMARCA2 activ = activators of SMARCA2 function. MG213 cells, MMTV-luciferase reporter, dexamethasone, overnight. activation, % at 9.1 µM. 370,000 compounds, 1% hits; in the data active = activation above about 7.8%;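 note: 0% = vehicle wells and 100% = reference activator wells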
ssDAF12 agonist = activates DAF-12 receptor from parasite S. stercoralis; activation, % at 6.8 µM; HEK293 ssDAF-12/GRIP1 lit1-tk-luc reporter, luminescence; % of 3 µM dafachronic acid response; 370,000 compounds, 1% hits;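 active = activation above the mean over all tested compounds plus 3 SD, cut at about 0.9% in these data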;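 note: 0% = DMSO-only wells and 100% = 3 µM delta7-dafachronic acid wells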
hgDAF12 agonist = agonists of H. glycines DAF-12 nuclear receptor; HEK293 GAL4-hgDAF12 UAS-luciferase reporter, agonist luminescence; normalized to butyrate control; activation, % at 6.8 µM; AID 687014; 370,000 compounds, 1.8% hits;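 active = activation above a cutoff set at the mean of all screened compounds plus 3 SD, cut at about 10% in these data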;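 note: 0% = DMSO wells and 100% = sodium butyrate wells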
DAX1 inh-1 = NR0B1 (DAX1) inhibition. P51843. 340,000 compounds, 0.99% hits. inhibition, % at 6.75 µM. HEK293 Gal4-DAX1 luciferase reporter, luminescence;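 active = inhibition above the mean over all tested compounds plus 3 SD, cut at about 4.2% in these data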;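 note: 0% = DAX1-transfected cells with DMSO and 100% = empty-vector control cells with DMSO; inhibition shows as a rise in luminescence from relieved DAX1 repression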
Target sequence (P51843 207-470 limits assumed): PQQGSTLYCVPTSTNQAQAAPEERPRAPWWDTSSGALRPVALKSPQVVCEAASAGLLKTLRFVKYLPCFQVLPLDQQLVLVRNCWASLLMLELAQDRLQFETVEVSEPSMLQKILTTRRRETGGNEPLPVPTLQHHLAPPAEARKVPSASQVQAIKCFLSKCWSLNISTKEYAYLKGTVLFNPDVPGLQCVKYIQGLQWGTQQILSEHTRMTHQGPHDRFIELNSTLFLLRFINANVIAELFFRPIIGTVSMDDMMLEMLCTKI
DAX1 inh-2 = DAX1 (NR0B1) inhibition, primary screen; 370,000 compounds, 1.1% hits; HEK293T StAR-luciferase reporter, SF-1/DAX-1 repression relief; inhibition, % at 6.8 µM;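 active = inhibition above the mean over all tested compounds plus 3 SD, cut at about 3.6% in these data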;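 note: 0% = DAX-1 cells with DMSO and 100% = cells lacking DAX-1 with DMSO; higher inhibition means more luminescence from relief of DAX-1 repression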
hcDAF-12 act = activates DAF-12 receptor from parasite H. contortus; HEK293 hcDAF-12 lit1-tk-luc reporter, luminescence; 0% DMSO, 100% Δ7-dafachronic acid; activation, % at 6.8 µM; 370,000 compounds, 1.4% hits;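 active = activation above the mean of all tested compounds plus 3 SD, cut at about 5.5% in these data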;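 note: 100% = response to 3 µM Δ7-dafachronic acid high control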
* marks the source's active call; other numbers are inactive results. In the library only some 4.8% were active in any assay of this set; here they are far more common.

For COc1ccc(CCNC(=O)C2CCN(S(=O)(=O)c3ccc(OC)cc3)CC2)cc1 the results were SMARCA2 activ 3, ssDAF12 agonist -1, hgDAF12 agonist -2, DAX1 inh-1 2, DAX1 inh-2 -1 and hcDAF-12 act 0.
Screening CC1=CC(c2ccc(Cl)cc2)n2ncnc2N1 (centres undefined) returned SMARCA2 activ 0, ssDAF12 agonist -2, hgDAF12 agonist 2, DAX1 inh-1 0, DAX1 inh-2 0 and hcDAF-12 act -1.
For CCOC(=O)CSC1=C(C#N)C(c2ccccc2OCC)C(C#N)C(=O)N1 (centres undefined) the results were SMARCA2 activ 0, ssDAF12 agonist -1, hgDAF12 agonist 1, DAX1 inh-1 4.2*, DAX1 inh-2 1 and hcDAF-12 act -2.
For COc1cccc(CNC(=O)CCNC(=O)N2CC(=O)Nc3ccccc32)c1 the results were SMARCA2 activ -4, ssDAF12 agonist -1, hgDAF12 agonist 6, DAX1 inh-1 3, DAX1 inh-2 1 and hcDAF-12 act 1.
`Cc1ccc(Cl)cc1Nc1nc(N2CCOCC2)nc(N2CCOCC2)n1` gave SMARCA2 activ -1, ssDAF12 agonist -1, hgDAF12 agonist 1, DAX1 inh-1 -1, DAX1 inh-2 0 and hcDAF-12 act -2.
Screening O=C(NC(Cc1ccccc1)C(=O)O)/C(=C\c1ccc(Br)cc1)NC(=O)c1ccc(Br)o1 (centres undefined) returned SMARCA2 activ -3, ssDAF12 agonist -1, hgDAF12 agonist -1, DAX1 inh-1 1, DAX1 inh-2 0 and hcDAF-12 act -1.
For COCCCn1c(=O)/c(=C/c2ccccc2OC(F)F)s/c1=C(\C#N)C(=O)NCCOC the results were SMARCA2 activ -3, ssDAF12 agonist -2, hgDAF12 agonist 2, DAX1 inh-1 0, DAX1 inh-2 -1 and hcDAF-12 act 0.
CC(NC(=O)CCNC(=O)c1ccc(C(C)(C)C)cc1)c1ccccc1 (centres undefined) was read as SMARCA2 activ -3, ssDAF12 agonist -2, hgDAF12 agonist 1, DAX1 inh-1 -1, DAX1 inh-2 -1 and hcDAF-12 act -2.
`CCCCCC(=O)Nc1cccc(C2=NOC3(C2)C[C@H](C(N)=O)N(C(=O)c2ccccc2)C3)c1` (some centres undefined) gave SMARCA2 activ 0, ssDAF12 agonist -1, hgDAF12 agonist -2, DAX1 inh-1 0, DAX1 inh-2 -1 and hcDAF-12 act -1.
CN(C)c1ccc(NC(=O)CCCc2ccccc2)cc1 was read as SMARCA2 activ 0, ssDAF12 agonist 0, hgDAF12 agonist 12*, DAX1 inh-1 2, DAX1 inh-2 3 and hcDAF-12 act 5.
`COCCNC(=S)Nc1ccc2nc(N3CCN(C)CC3)cc(C)c2c1` gave SMARCA2 activ -1, ssDAF12 agonist -1, hgDAF12 agonist 2, DAX1 inh-1 0, DAX1 inh-2 0 and hcDAF-12 act -1.
`CCOC(=O)c1cn(Cc2ccc(C)cc2)nn1` gave SMARCA2 activ -1, ssDAF12 agonist -1, hgDAF12 agonist -2, DAX1 inh-1 -1, DAX1 inh-2 -1 and hcDAF-12 act 5.8*.
Screening CCOCCN(C(=O)c1ccccc1Cl)c1ccccc1 returned SMARCA2 activ 1, ssDAF12 agonist -1, hgDAF12 agonist 1, DAX1 inh-1 2, DAX1 inh-2 0 and hcDAF-12 act -1.
For Cc1cc(CN2CCCC(N3CCc4ccccc4C3)C2)cc(C)c1O (centres undefined) the results were SMARCA2 activ 5, ssDAF12 agonist 1, hgDAF12 agonist 11*, DAX1 inh-1 1, DAX1 inh-2 0 and hcDAF-12 act 5.
Cc1nc(N2CCN(c3ccccn3)CC2)c2c(C)c(C(=O)Nc3ccccc3F)sc2n1 was read as SMARCA2 activ -5, ssDAF12 agonist 0, hgDAF12 agonist -1, DAX1 inh-1 5.3*, DAX1 inh-2 1 and hcDAF-12 act 0.
`Cc1cccc(C2c3[nH]c4ccccc4c3CCN2C(=O)c2ccc(=O)[nH]c2)n1` (centres undefined) gave SMARCA2 activ 2, ssDAF12 agonist -1, hgDAF12 agonist 1, DAX1 inh-1 1, DAX1 inh-2 -1 and hcDAF-12 act 3.
`COc1cc(C(=S)N2CCC(C)CC2)ccc1O` gave SMARCA2 activ -5, ssDAF12 agonist -1, hgDAF12 agonist 0, DAX1 inh-1 4, DAX1 inh-2 -1 and hcDAF-12 act 0.
O=C(CSc1nnc(-c2ccc(Cl)cc2)o1)N1CCOCC1 was read as SMARCA2 activ 6, ssDAF12 agonist 0, hgDAF12 agonist 11*, DAX1 inh-1 -1, DAX1 inh-2 1 and hcDAF-12 act 2.
Screening CSCCC(NC(=O)OC(C)(C)C)C(=O)Oc1ccc2c(=O)c(-c3ccc4c(c3)OCCO4)coc2c1 (centres undefined) returned SMARCA2 activ 3, ssDAF12 agonist 1, hgDAF12 agonist 11*, DAX1 inh-1 0, DAX1 inh-2 3 and hcDAF-12 act 5.7*.
Screening Cc1ccccc1-c1nc2sc3c(c2c(=O)n1N)CCCC3 returned SMARCA2 activ 2, ssDAF12 agonist -1, hgDAF12 agonist -2, DAX1 inh-1 4.5*, DAX1 inh-2 0 and hcDAF-12 act -2.
COc1cc2[nH]c(=O)n(Cc3ccc(C(=O)NCCCN4CCC(C)CC4)cc3)c(=O)c2cc1OC was read as SMARCA2 activ 0, ssDAF12 agonist -1, hgDAF12 agonist 0, DAX1 inh-1 2, DAX1 inh-2 0 and hcDAF-12 act -2.
Screening Nc1c(Cl)cc(C2=NCCn3nc4cc([N+](=O)[O-])ccc4c32)cc1Cl returned SMARCA2 activ 1, ssDAF12 agonist 0, hgDAF12 agonist -1, DAX1 inh-1 1, DAX1 inh-2 0 and hcDAF-12 act 5.8*.
CC(=O)Nc1c(C(=O)O)[nH]c2ccccc12 was read as SMARCA2 activ 1, ssDAF12 agonist 1, hgDAF12 agonist -1, DAX1 inh-1 0, DAX1 inh-2 0 and hcDAF-12 act 6.1*.
For Cc1cccc(C)c1NC(=O)CN(c1c(C)cccc1C)S(C)(=O)=O the results were SMARCA2 activ 2, ssDAF12 agonist 0, hgDAF12 agonist 2, DAX1 inh-1 5.0*, DAX1 inh-2 0 and hcDAF-12 act 2.
For CCC(=O)Oc1ccc(C(=O)Nc2cccc(C(=O)NCC(C)C)c2)cc1 the results were SMARCA2 activ -4, ssDAF12 agonist -1, hgDAF12 agonist 0, DAX1 inh-1 4.7*, DAX1 inh-2 0 and hcDAF-12 act -1.
For Cc1ccc(C2=CSC3=NCCN23)cc1 the results were SMARCA2 activ 0, ssDAF12 agonist 1.9*, hgDAF12 agonist 0, DAX1 inh-1 1, DAX1 inh-2 0 and hcDAF-12 act 0.
Screening Nc1ccc2nc(SCc3ccccc3F)sc2c1 returned SMARCA2 activ 6, ssDAF12 agonist 1.0*, hgDAF12 agonist 8, DAX1 inh-1 3, DAX1 inh-2 0 and hcDAF-12 act 5.
Screening Cc1csc(NC(=O)c2ccco2)n1 returned SMARCA2 activ 2, ssDAF12 agonist 1.0*, hgDAF12 agonist 5, DAX1 inh-1 1, DAX1 inh-2 1 and hcDAF-12 act 1.
O=C(Nc1ccnn1C1CCN(CC2CC=CCC2)CC1)c1ccccc1 (centres undefined) was read as SMARCA2 activ -3, ssDAF12 agonist -1, hgDAF12 agonist -1, DAX1 inh-1 1, DAX1 inh-2 0 and hcDAF-12 act -1.
